# Assay results reported in PubChem BioAssay (NCI).
# About 83,000 compounds went through this panel and 20% of them were active in at least one assay; those are over-represented in the sample as a whole.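 Values shown are percent growth following 48 h exposure of cells in 96-well plates to a single concentration of compound; below 10 was considered active.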 A number with no mark means an inactive call. The source made the active and inactive calls.
# Tested on: MDA-MB-468 breast
# Experiment: NCI-60 one-dose screen, 48 h (100 = growth as untreated, 0 = no growth, -100 = all killed)
# Conditions: 10 µM unless noted
row,Structure (SMILES),growth
1,CC1(C)C2CC=C(/C=N/NC(=O)C3CCC(=O)N3)C1C2 (stereo not given),114%
2,CCc1cc(O)ccc1Nc1cc(-c2ccc(-n3cccn3)cc2)[nH]n1,58.8%
3,O=C(CC(O)c1ccccc1)Nc1ccccn1 (stereo not given),119%
4,COc1cc(/C=C2\C=C(c3ccc(F)cc3)N(Cc3ccccc3)C2=O)cc(OC)c1OC,49.9%
5,COc1ccc(OCC(=O)Nc2ccc(-c3nc4ccccc4s3)cc2C)cc1,7.38% (active)
6,O=C1[C@@H]2Cc3c([nH]c4ccccc34)[C@H](c3ccc(Br)cc3)N2C(=O)CN1C1CCN(Cc2c(Cl)cccc2Cl)CC1,95.9%
7,COCCOC(=O)NC(=O)Nc1ccc(C(=O)c2ccc(Cl)cc2)cc1,-8.24% (active)
8,COC(=O)c1n[nH]c2ccc3nc(-c4cn[nH]c4C(F)(F)F)c4c(c3c12)CCCC4,73.8%
9,CCC(=O)Oc1ccc(/C(=C(\C)c2ccccc2)c2ccc(OCCN(CC)CC)cc2)cc1,82.4%
10,O=C(N/N=C/c1cc2ccccc2n2nnnc12)Nc1ccccc1,98.3%
11,NC(=O)[C@@H]1Cc2ccccc2CN1C(=O)c1ccc2c(c1)Cc1ccccc1-2,71.4%
12,Clc1ccc(-c2nc(-c3c[nH]c4ncccc34)cs2)cc1,80.2% [100 µM]
13,CN(C)CCn1c2ccc(N)cc2c2nc3ccccc3nc21,23.7%
14,CCc1ccc(CCC(=O)Nc2ncc(Cc3ccc(Cl)cc3)s2)o1,0.812% (active)
15,COc1cc(Cn2c(SCC(=O)Nc3ccc(Cl)cc3)nc3ccccc3c2=O)cc(OC)c1OC,47.1%
16,CCN(CC)Cc1cc(Nc2ccnc3ccc(OC)cc23)ccc1O,-3.96% (active)
17,CN(Cc1ccccc1)c1nc(Cl)c(C2CC(c3ccc(Cl)cc3)=NN2c2cc(Cl)cc(Cl)c2)s1 (stereo not given),101%
18,O=C(O)C#Cc1ccc(Cl)cc1,101%
19,CC(=O)OC[C@]1(C)C=C2C(=O)[C@](C)(O)C3(CC3)C(C)=C2[C@H]1OC(C)=O,21.6%
20,CCOc1ccccc1C(=O)/C=C/c1cc2ccccc2[nH]c1=O,-20.2% (active)

row,Structure (SMILES),growth
1,Oc1cccc(-c2nc(-c3n[nH]c(=S)n3-c3ccccc3)cc3c2[nH]c2ccccc23)c1,9.85% (active)
2,CCOC(=O)c1ccc(Nc2sc(C(=O)c3cccc([N+](=O)[O-])c3)c(N)c2C#N)cc1,4.24% (active)
3,CCN1CCN(c2cc(C)c3cc(NC(=O)c4ccc(OC)c(OC)c4)ccc3n2)CC1,1.89% (active)
4,Nc1nc2c(c3cnccc13)C(c1cccc(Br)c1)Cc1cnccc1-2 (stereo not given),-16.1% (active)
5,OCc1cccc2ccccc12,124%
6,O=C1NC(=O)C2(CCCC2C(=O)O)N1 (stereo not given),107%
7,Oc1cccc(CCc2ccc(Oc3cc(CCc4cccc(O)c4)cc(O)c3O)cc2)c1,82.5%
8,O=C(Nc1ccc(-n2cc(-c3ccncc3)c(-c3ccc(Cl)c(O)c3)n2)cc1)Nc1cc(C(F)(F)F)cc(C(F)(F)F)c1,13.9%
9,COC(=O)c1ccc2c(c1)nc(-c1cc3ccccc3[nH]c1=O)n2-c1cc(C(C)(C)C)[nH]n1,101%
10,CC(C)(CCc1ccccn1)C(=O)CCCc1ccccn1,107%
11,CCN(CC)c1ccc2c(c1)Oc1nc(N)c(C#N)c(N)c1C2Sc1ccc(C)cc1 (stereo not given),-88.4% (active)
12,COc1ccc(-c2nn(-c3cccc(Cl)c3)cc2-c2nc(N)[nH]c(=O)c2C#N)cc1,73.9%
13,COc1ccc(-c2nc([C@@H](C)Sc3nc(N)cc(N)n3)c(C)s2)cc1OCCN1CCOCC1,92.7%
14,COc1ccc(C(=O)Cn2c(C(=O)c3ccc(OC)cc3)nc3ccccc32)cc1,17%
15,Oc1c(I)cc(-c2nc3ccccc3s2)cc1CN(Cc1ccccn1)Cc1ccccn1,-11.4% (active)
16,C=C[C@@H]1CCC/C=C/[C@@H]2C[C@H](O)C[C@H]2[C@H](O)/C=C/C(=O)O1,-46.6% (active)
17,CC(=O)Cc1nsc(NC(=O)c2cc(-c3cc(Cl)ccc3Cl)oc2C)n1,100%
18,COc1cc(-c2nc3sccn3c2-c2ccnc(NCCCNS(=O)(=O)c3ccc(F)cc3)n2)ccc1F,61.3%
19,COc1cc(C(=C2O[C@@H]([C@H]3COC(C)(C)O3)[C@H]3OC(C)(C)O[C@@H]23)c2cc(OC)c(OC)c(OC)c2)cc(OC)c1OC,106%
20,CC[C@H](C)[C@H](NC(=O)[C@H](CCCCN)NC(=O)[C@H](CCCCN)NC(=O)[C@@H](NC(=O)[C@@H](NC(=O)[C@@H](N)Cc1cnc[nH]1)[C@@H](C)CC)[C@@H](C)CC)C(=O)N[C@@H](CCCNC(=N)N)C(=O)N[C@H](C(=O)N[C@@H](Cc1c[nH]c2ccccc12)C(=O)N[C@@H](Cc1ccc(O)cc1)C(=O)N[C@@H](CCCNC(=N)N)C(=O)N[C@@H](CCCCN)C(=O)N[C@@H](C)C(=O)N[C@@H](Cc1c[nH]c2ccccc12)C(=O)N[C@@H](Cc1cnc[nH]1)C(=O)N[C@H](C(=O)N[C@@H](CC(C)C)C(=O)NCC(=O)N[C@@H](CCCCN)C(=O)N[C@H](C(N)=O)C(C)C)C(C)C)[C@@H](C)O,59.2%
